“And” between values parts separate entries of the source, which are not always exact repeats. Equal entries are not always repeated. Some compounds were tested as several samples or in several runs, with calls that do not always agree. The source made the active and inactive calls. Unless noted, calls follow the shape of the dose curve; as a rule, active = well fitted curve in the direction sought with a large enough effect in the repeat runs; inconclusive = weak or mixed curves; inactive = no such curve, though single readings can be large; an effect the other way counts as inactive or inconclusive.
Columns and labels:
[1] = qHTS assay to test for compound auto fluorescence at 460 nm (blue) in HEK293 cell free culture (AID 720681)
Outline: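 Compounds were added to cell-free DMEM with 10% FBS and fluorescence read directly. The blue channel used 405 nm excitation and 460 nm emission, with triamterene as the reference fluorophore.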

[2] = qHTS assay to test for compound auto fluorescence at 590 nm (red) in HepG2 cell free culture (AID 720684)
Outline: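 Rose Bengal sodium served as the reference for red signal. Test compounds were dispensed into serum-containing MEM (10% FBS) without cells, and plates were read at 540/590 nm.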

[3] = qHTS assay to test for compound auto fluorescence at 535 nm (green) in HepG2 cell free culture (AID 720686)
[4] = molecular target: Glucocorticoid receptor (Homo sapiens) (UniProt P04150); experiment: qHTS assay to identify small molecule agonists of the glucocorticoid receptor (GR) signaling pathway (AID 720691; active = well fitted activation curve with a large enough effect in the signal ratio in the repeat runs, not every such curve was filed as active; inconclusive = weak or mixed curves, or effect the other way; inactive = no such curve, though single readings can be large or run the other way; the % refers to the signal ratio)
Chain of Glucocorticoid receptor (Homo sapiens) (P04150 whole entry, looked up): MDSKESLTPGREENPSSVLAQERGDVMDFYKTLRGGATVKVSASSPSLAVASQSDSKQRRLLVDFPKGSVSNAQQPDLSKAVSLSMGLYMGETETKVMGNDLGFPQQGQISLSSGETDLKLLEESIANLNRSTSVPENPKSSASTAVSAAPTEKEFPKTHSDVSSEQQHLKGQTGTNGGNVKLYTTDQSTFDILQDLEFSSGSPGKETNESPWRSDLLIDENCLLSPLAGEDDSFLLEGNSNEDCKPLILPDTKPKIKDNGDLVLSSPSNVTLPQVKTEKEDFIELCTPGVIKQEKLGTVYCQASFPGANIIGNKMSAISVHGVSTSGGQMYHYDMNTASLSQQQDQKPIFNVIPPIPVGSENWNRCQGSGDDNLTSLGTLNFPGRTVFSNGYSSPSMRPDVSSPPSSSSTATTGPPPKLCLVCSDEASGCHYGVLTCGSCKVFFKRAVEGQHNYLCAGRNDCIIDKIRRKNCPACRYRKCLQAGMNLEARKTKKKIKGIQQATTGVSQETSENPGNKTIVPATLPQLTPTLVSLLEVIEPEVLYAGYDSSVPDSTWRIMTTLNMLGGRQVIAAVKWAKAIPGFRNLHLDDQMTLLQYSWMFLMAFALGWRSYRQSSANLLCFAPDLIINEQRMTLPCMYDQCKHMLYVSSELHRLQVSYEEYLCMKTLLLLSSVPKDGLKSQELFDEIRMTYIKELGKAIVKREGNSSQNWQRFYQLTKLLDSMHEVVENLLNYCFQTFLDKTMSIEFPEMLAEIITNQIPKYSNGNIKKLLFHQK
Outline: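 HeLa GR-bla reporter line; cells pre-incubated 4 h, compound in DMSO 18 h at 37 C; LiveBLAzer B/G FRET substrate 2 h RT; fluorescence intensity read-out.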

[5] = qHTS assay to identify small molecule antagonists of the glucocorticoid receptor (GR) signaling pathway - cell viability counter screen (AID 720693); also: nearly all actives have a fitted effect of over 55% in size; also: potency is read from the fitted curve at half-maximal effect
[6] = qHTS assay for identifying genotoxic compounds that show differential cytotoxicity against isogenic chicken DT40 cell lines with known DNA damage response pathways - Rev3 mutant cell line (AID 743014); also: nearly all actives have a fitted effect of over 55% in size; also: potency is read from the fitted curve at half-maximal effect
[7] = qHTS assay for identifying genotoxic compounds that show differential cytotoxicity against isogenic chicken DT40 cell lines with known DNA damage response pathways - Rad54/Ku70 mutant cell line (AID 743015); also: nearly all actives have a fitted effect of over 60% in size; also: potency is read from the fitted curve at half-maximal effect
[8] = qHTS assay to identify small molecule antagonists of the androgen receptor (AR) signaling pathway using the MDA cell line - cell viability counter screen (AID 743041; also: nearly all actives have a fitted effect of over 45% in size)
Outline: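 Cytotoxicity counter screen: MDA-kb2 AR-luc cells, compound + R1881, 16 h, 37C, 0% CO2; CellTiter-Fluor added at 15.5 h, fluorescence read after 30 min.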

[9] = qHTS assay to identify small molecule antagonists of the thyroid receptor (TR) signaling pathway - cell viability counter screen (AID 743064); also: nearly all actives have a fitted effect of over 50% in size; also: potency is read from the fitted curve at half-maximal effect
Outline: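 Counter screen for cytotoxicity: compound plus T3 (1 nM final) on GH3.TRE-Luc cells, 23.5 h at 37 °C, then fluorescence viability readout with CellTiter-Fluor.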

[10] = qHTS assay to identify small molecule antagonists of the thyroid receptor (TR) signaling pathway (AID 743065); also: nearly all actives have a fitted effect of over 55% in size; also: potency is read from the fitted curve at half-maximal effect
Outline: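 GH3.TRE-Luc rat pituitary cells (two TREs driving luciferase) were dosed with compound, then stimulated with 1 nM T3 (final) for 23.5 h at 37 C. ONE-Glo luminescence was the read-out, with CellTiter-Fluor fluorescence as the cytotoxicity counter-screen.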

[11] = molecular target: Estrogen receptor (Homo sapiens) (UniProt P03372); experiment: qHTS assay to identify small molecule agonists of the estrogen receptor alpha (ER-alpha) signaling pathway (AID 743075; calls by dose curve;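 also: HEK293 GripTite cells with ER-alpha and UAS-driven beta-lactamase reporter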; also: potency is read from the fitted curve at half-maximal effect)
Chain of Estrogen receptor (Homo sapiens) (P03372 whole entry, looked up): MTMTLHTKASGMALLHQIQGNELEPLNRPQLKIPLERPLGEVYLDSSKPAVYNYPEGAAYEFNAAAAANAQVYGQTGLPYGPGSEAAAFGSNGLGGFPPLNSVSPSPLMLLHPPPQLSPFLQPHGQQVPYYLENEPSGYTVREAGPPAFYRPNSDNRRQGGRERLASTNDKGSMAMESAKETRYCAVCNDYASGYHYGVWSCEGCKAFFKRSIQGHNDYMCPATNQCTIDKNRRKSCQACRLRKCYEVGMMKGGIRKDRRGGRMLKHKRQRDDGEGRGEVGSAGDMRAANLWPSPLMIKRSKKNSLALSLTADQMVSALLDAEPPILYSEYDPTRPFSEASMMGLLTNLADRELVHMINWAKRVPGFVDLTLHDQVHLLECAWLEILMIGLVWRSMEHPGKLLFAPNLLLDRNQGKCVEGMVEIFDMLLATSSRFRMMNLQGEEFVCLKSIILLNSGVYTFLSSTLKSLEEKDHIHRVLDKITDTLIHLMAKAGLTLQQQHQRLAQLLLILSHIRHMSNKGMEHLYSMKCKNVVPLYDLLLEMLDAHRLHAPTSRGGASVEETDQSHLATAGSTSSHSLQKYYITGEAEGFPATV

[12] = molecular target: Estrogen receptor (Homo sapiens) (UniProt P03372); experiment: qHTS assay to identify small molecule agonists of the estrogen receptor alpha (ER-alpha) signaling pathway using the BG1 cell line (AID 743079); also: nearly all actives have a fitted effect of over 20% in size; also: potency is read from the fitted curve at half-maximal effect
[13] = qHTS assay to identify small molecule antagonists of the estrogen receptor alpha (ER-alpha) signaling pathway using the BG1 cell line (AID 743080; calls by dose curve; also: nearly all actives have a fitted effect of over 25% in size; also: potency is read from the fitted curve at half-maximal effect)
Outline: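 Antagonist mode: compounds in DMSO were pinned onto BG1-Luc-4E2 cells alongside 17beta-estradiol agonist, incubated 21.5 h, and ERE-driven luciferase measured with ONE-Glo. Cytotoxicity was multiplexed using CellTiter-Fluor fluorescence.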

[14] = molecular target: Aryl hydrocarbon receptor (Homo sapiens) (UniProt P35869); experiment: qHTS assay to identify small molecule that activate the aryl hydrocarbon receptor (AhR) signaling pathway (AID 743085);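 also: HG2L7.5c1 human HepG2 liver cells with stably integrated DRE-driven firefly reporter; series mostly up to about 70 µM; nearly all actives have a fitted effect of over 15% in size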
Chain of Aryl hydrocarbon receptor (Homo sapiens) (P35869 whole entry, looked up): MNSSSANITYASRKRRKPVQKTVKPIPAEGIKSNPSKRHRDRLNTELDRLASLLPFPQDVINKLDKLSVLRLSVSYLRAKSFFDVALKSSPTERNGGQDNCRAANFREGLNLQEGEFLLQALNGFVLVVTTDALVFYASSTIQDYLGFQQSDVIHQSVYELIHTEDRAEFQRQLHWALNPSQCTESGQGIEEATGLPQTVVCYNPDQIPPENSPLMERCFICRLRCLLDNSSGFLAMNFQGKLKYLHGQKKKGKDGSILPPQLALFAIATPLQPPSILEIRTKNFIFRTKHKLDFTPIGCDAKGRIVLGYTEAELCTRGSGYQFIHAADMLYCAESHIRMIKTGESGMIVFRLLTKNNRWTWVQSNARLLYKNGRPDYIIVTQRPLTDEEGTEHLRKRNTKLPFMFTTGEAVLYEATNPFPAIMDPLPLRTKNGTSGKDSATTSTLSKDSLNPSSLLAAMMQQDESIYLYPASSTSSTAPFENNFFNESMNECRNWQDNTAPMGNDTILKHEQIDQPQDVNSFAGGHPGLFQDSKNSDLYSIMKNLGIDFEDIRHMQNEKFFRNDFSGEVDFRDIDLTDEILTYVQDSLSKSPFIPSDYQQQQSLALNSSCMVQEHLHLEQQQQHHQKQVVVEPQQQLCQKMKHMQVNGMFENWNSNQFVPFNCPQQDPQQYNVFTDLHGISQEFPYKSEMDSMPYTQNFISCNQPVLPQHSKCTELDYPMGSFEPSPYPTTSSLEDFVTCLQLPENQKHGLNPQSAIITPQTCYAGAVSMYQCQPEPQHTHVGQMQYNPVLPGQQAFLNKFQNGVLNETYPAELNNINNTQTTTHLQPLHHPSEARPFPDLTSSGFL
Outline: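 Measured in HG2L7.5c1 cells: CellTiter-Fluor signal (30 min incubation, 37C) for viability, then luciferase luminescence (30 min, room temperature). Compound contact time was 24 h at 37C, following a 5 h pre-incubation.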

[15] = molecular target: Peroxisome proliferator-activated receptor gamma (Homo sapiens) (UniProt P37231); experiment: qHTS assay to identify small molecule agonists of the peroxisome proliferator-activated receptor gamma (PPARg) signaling pathway (AID 743094; active = well fitted activation curve with a large enough effect in the signal ratio in the repeat runs, not every such curve was filed as active; inconclusive = weak or mixed curves, or effect the other way; inactive = no such curve, though single readings can be large or run the other way; the % refers to the signal ratio)
Chain of Peroxisome proliferator-activated receptor gamma (Homo sapiens) (P37231 whole entry, looked up): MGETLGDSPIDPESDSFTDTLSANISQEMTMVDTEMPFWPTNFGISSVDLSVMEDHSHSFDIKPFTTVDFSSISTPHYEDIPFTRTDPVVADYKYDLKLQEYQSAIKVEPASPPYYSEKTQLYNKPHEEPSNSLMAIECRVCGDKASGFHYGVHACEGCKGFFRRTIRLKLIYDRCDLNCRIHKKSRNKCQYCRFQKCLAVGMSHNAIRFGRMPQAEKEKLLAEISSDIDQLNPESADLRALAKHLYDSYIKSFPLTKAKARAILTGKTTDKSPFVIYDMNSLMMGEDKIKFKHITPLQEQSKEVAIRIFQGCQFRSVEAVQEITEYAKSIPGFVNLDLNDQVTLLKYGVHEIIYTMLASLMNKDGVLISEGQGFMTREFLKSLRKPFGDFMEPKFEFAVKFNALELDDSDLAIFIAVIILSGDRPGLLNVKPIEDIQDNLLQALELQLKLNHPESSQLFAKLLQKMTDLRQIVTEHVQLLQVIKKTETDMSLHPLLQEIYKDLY
Outline: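 HEK293H PPARg-bla cells, 5 h settle at 37C/5% CO2; compound (DMSO) 17 h, 37C; B/G FRET substrate 1 h RT; fluorescence intensity read-out. qHTS format.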

[16] = molecular target: Nuclear receptor subfamily 1 group I member 2 (Homo sapiens) (UniProt O75469); experiment: CYP3A4 induction through human pregnane X receptor (PXR) by small molecules, qHTS assay (AID 1346984); also: nearly all actives have a fitted effect of over 40% in size; also: potency is read from the fitted curve at half-maximal effect
Outline: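 HepG2-derived DPX-2 line carrying PXR plus a CYP3A4-promoter luciferase reporter; cells plated 5 hr, compound-exposed 24 hr at 37C. CYP3A4 activity probed with 3uM (final) Luciferin-IPA for 3hr, then luciferase read after One-Glo.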

[17] = molecular target: Nuclear receptor subfamily 1 group I member 2 (Homo sapiens) (UniProt O75469); experiment: Human pregnane X receptor (PXR) activation by small molecules, qHTS assay (AID 1346985); also: nearly all actives have a fitted effect of over 40% in size
Outline: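 DPX-2 cells (HepG2 co-transfected with a PXR response element and a CYP3A4-promoter luciferase construct) were seeded at 2,000 per well, rested 5 hr at 37C, then exposed to DMSO-dissolved compounds for 24 hr. Activation was read as luciferase luminescence.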

[18] = qHTS assay for small molecule disruptors of the mitochondrial membrane potential (AID 720635); also: potency is read from the fitted curve at half-maximal effect
Outline: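 HepG2 cells exposed to compound 1 hr at 37C, then Mito-MPS dye 30 min. Ratio read of aggregate (540/590 nm) versus monomer (490/535 nm) fluorescence.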

[19] = qHTS assay to test for compound auto fluorescence at 535 nm (green) in HepG2 cells (AID 720675)
[20] = qHTS assay to test for compound auto fluorescence at 590 nm (red) in HEK293 cells (AID 720679)
Outline: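 Each well held 2,000 HEK293 cells in medium containing 10% dialyzed FBS. Following 4-5 hr attachment at 37C, 23 nL test compound or DMSO was added; plates sat overnight, and red fluorescence (540/590nm) was recorded.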

Measured: Potency

CCCCCCC(=O)O[C@H]1CC[C@H]2[C@@H]3CC[C@H]4CC(=O)C=C(C)[C@]4(C)[C@H]3CC[C@]12C
active: [11] 6.74 µM [inconclusive] | [12] 2.11 µM
not listed: [18] | [19] | [20]
inactive: all other assays above

Cc1ccccc1-n1c(C)nc2ccccc2c1=O
inactive and 53.9 µM (active): [12]
active: [6] 53.9 µM
not listed: [1] | [3] | [7] | [8] | [9] | [14]
inactive: all other assays above

Cc1nnc2n1-c1ccc(Cl)cc1C(c1ccccc1)=NC2
active: [10] 26.6 µM | [13] 11.9 µM
not listed: [7] | [9] | [12] | [15] | [17] | [18]
inactive: all other assays above

COc1cc([C@@H]2c3cc4c(cc3[C@@H](O)[C@H]3COC(=O)[C@H]23)OCO4)cc(OC)c1O
inactive: [19] | [20] | [1] | [2] | [3] | [4] | [5] | [12]
active: [18] 2.11 µM | [6] 0.266 µM | [7] 0.266 µM | [9] 10.6 µM | [10] 0.266 µM

Oc1cccc[c]1[Hg][Cl]
active: [18] 11.1 µM | [5] 5.35 µM | [6] 0.75 µM | [7] 0.473 µM | [10] 0.473 µM | [11] 6.01 µM [inconclusive]
inactive: [19] | [1] | [3] | [14] | [16]

CC[C@H]1[C@@H]2C[C@H]3[C@@H]4N(C)c5ccccc5[C@]45C[C@@H](C2[C@H]5O)N3[C@@H]1O (stereo not given in full)
not listed: [16] | [17] | [18] | [20]
inactive: all other assays above

COC(=O)[C@H]1[C@@H](OC(=O)c2ccccc2)C[C@@H]2CC[C@H]1N2C
not listed: [4] | [6] | [9] | [14] | [16] | [17]
inactive: all other assays above

CCC1C(C)=NN=C(c2ccc(OC)c(OC)c2)c2cc(OC)c(OC)cc21 (stereo not given)
not listed: [4] | [5] | [6] | [17] | [18] | [19]
inactive: all other assays above

CC(N)Cc1ccc2c(c1)OCO2 (stereo not given)
not listed: [16] | [17]
inactive: all other assays above

C=C[C@H]1CN2CC[C@H]1C[C@H]2[C@H](OC(=O)OCC)c1ccnc2ccc(OC)cc12
inactive: [19] | [20] | [1] | [2] | [3] | [4] | [7] | [8] | [10] | [15] | [16]

C[C@@H]1[C@H]2Cc3ccc(O)cc3[C@]1(C)CCN2C
active: [10] 50.2 µM
inactive: [18] | [19] | [20] | [1] | [2] | [3] | [4] | [5] | [8] | [14]

CN[C@]1(c2ccccc2Cl)CCCCC1=O
not listed: [16] | [17] | [19]
inactive: all other assays above

CCc1cc(OC)c(C[C@@H](C)N)cc1OC
active: [6] 63.6 µM | [7] 71.4 µM | [10] 56.7 µM
inactive: [19] | [20] | [1] | [2] | [3] | [4] | [5] | [14]

Clc1ccc(C(Cn2ccnc2)OCc2csc3c(Cl)cccc23)c(Cl)c1 (stereo not given)
inactive: [19] | [20] | [1] | [5] | [8] | [13] | [14] | [15]
active: [16] 3.98 µM

From PubChem BioAssay (Tox21)
